Holding throughout (test): qHTS profiling for inhibitors of Plasmodium falciparum proliferation (AID 504749); also: nearly all actives have a fitted effect of over 60% in size
What all share (details): P. falciparum in erythrocytes, SYBR Green DNA, 72 h; series mostly up to 28.7 µM
On the technique in general: In qHTS, concentration-response curves come from the screen itself.

One assay concerns CP266. Put shortly:
(§1)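 In a 72 h erythrocytic culture (37 C, humidified, 5% CO2) at 2.5% hematocrit and 0.3% starting parasitemia, compounds were tested; SYBR Green I in detergent lysis buffer stained parasite DNA overnight.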

The test system of another assay is CP268. Put shortly:
as §1

A further assay relates to CP269. Put shortly: as §1
The test system of the next assay is CP286. Put shortly: as §1
The next assay deals with CP291. Put shortly:
as §1

The next assay has as its system CP297. In a few lines: as §1
The test system of another assay is CP305. In a few lines:
as §1

A further assay relates to CP315. In a few lines:
as §1

The test system of a further assay is CP325. In a few lines:
as §1

The test system of the next assay is CP329. Put shortly:
as §1

Results filed as inconclusive are left out. Active and inactive are the calls of the source. Calls follow the shape of the dose curve; as a rule, active = well fitted inhibition curve with a large enough effect; inconclusive = small, poorly fitted or top-dose-only effect; inactive = flat fitted curve, though single readings scatter.
Potency is read from the fitted curve at half-maximal effect.

Consider `CN1c2c(nc(N)[nH]c2=O)NCC1CNc1ccc(C(=O)NC(CCC(=O)O)C(=O)O)cc1` (stereo not given), for which the Potency result in the assay with CP266, with CP268, with CP269, in the assay with CP286, with CP291 and in the assay with CP297 was “inactive” in each case. In addition, the Potency result in the assay on CP305, in the assay on CP315, in the assay with CP325 and in the assay on CP329 was “inactive” throughout.
As to `CNC(=O)c1c(I)c(C(=O)NCC(=O)Nc2c(I)c(C(=O)O)c(I)c(C(=O)NCCO)c2I)c(I)c(N(C)C(C)=O)c1I`, the Potency entry in the assay on CP266, in the assay on CP268, in the assay with CP269, with CP286, in the assay on CP291 and with CP297 was “inactive” throughout. In addition, the Potency result in the assay on CP305, in the assay on CP325 and with CP329 was “inactive” each time.
For `Cc1cc(C(=O)NCCc2ccc(S(=O)(=O)NC(=O)NN3CCCCCC3)cc2)no1`, the Potency entry with CP266, in the assay with CP268, in the assay with CP269, with CP286, in the assay with CP291 and in the assay on CP305 was “inactive” throughout. In addition, the Potency entry in the assay on CP315, in the assay with CP325 and with CP329 was “inactive” throughout.
Take `CN1C(C(=O)Nc2ccccn2)C(=O)c2sc(Cl)cc2S1(=O)=O` (stereo not given): the Potency result in the assay with CP266, in the assay with CP268, in the assay with CP269, in the assay with CP286, in the assay on CP297 and with CP305 was “inactive” each time. Moreover, the Potency entry in the assay on CP315, in the assay on CP325 and in the assay on CP329 was “inactive” in each case.
As for `CCCOC(=O)c1ccccc1O`, the Potency entry in the assay with CP266, in the assay with CP268, with CP269, in the assay with CP286, with CP291 and in the assay on CP297 was “inactive” in each case. Moreover, the Potency result in the assay with CP305, in the assay on CP315, with CP325 and in the assay on CP329 was “inactive” throughout.
With `COC(=O)CC[C@H](N)C(=O)O`, the Potency result with CP266, with CP268, with CP269, in the assay with CP286, with CP291 and in the assay with CP297 was “inactive” in each case. Besides, the Potency entry with CP305, in the assay on CP315, with CP325 and in the assay on CP329 was “inactive” throughout.
With `CC(C)(C)CC(C)(C)c1ccc(OCCO)cc1`, the Potency entry with CP266, in the assay on CP268, with CP269, in the assay on CP286, with CP291 and with CP297 was “inactive” in each case. Moreover, the Potency entry in the assay on CP305, with CP325 and in the assay with CP329 was “inactive” throughout.
On to `CO/N=C(/C(=O)N[C@@H]1C(=O)N2C(C(=O)O)=C(COC(N)=O)CS[C@H]12)c1ccco1`, for which the Potency result in the assay with CP266, with CP268, in the assay with CP269, with CP286, with CP291 and in the assay with CP305 was “inactive” in each case. The Potency result in the assay with CP315, in the assay on CP325 and in the assay with CP329 was “inactive” each time.
On to `CCCCCCCCCCCCCCCCOCCOCCOCCOCCOCCOCCOCCOCCOCCOCCOCCOCCOCCOCCOCCOCCOCCOCCOCCOCCO`, for which the Potency entry in the assay with CP266 and with CP315 was “inactive” in each case. Besides, the Potency in the assay with CP305 was 12 µM (active).
`CN(C)C=Nc1c(I)cc(I)c(CCC(=O)O)c1I`: the Potency entry with CP266, with CP269, in the assay on CP286, in the assay with CP291, in the assay with CP305 and with CP315 was “inactive” in each case. Moreover, the Potency entry in the assay with CP325 and in the assay on CP329 was “inactive” each time.
Turning to `[O]=[Bi][O][Bi]=[O]`, the Potency entry with CP268, with CP269, in the assay on CP286, with CP291, with CP297 and in the assay with CP305 was “inactive” each time. Also, the Potency entry with CP315, with CP325 and in the assay with CP329 was “inactive” each time.
`OCc1ccccc1`: the Potency result in the assay with CP266, in the assay with CP315 and in the assay with CP329 was “inactive” throughout.
As to `FC(F)OC(Cl)C(F)(F)F` (stereo not given), the Potency entry with CP266, with CP269, with CP286, in the assay on CP291, with CP297 and with CP305 was “inactive” each time. Moreover, the Potency result with CP315, in the assay with CP325 and in the assay with CP329 was “inactive” throughout.
In the case of `O=C(OCc1ccccc1)c1cccnc1`, the Potency result with CP266, with CP268, in the assay on CP269, with CP291, with CP297 and in the assay with CP305 was “inactive” in each case. The Potency entry with CP315, in the assay with CP325 and with CP329 was “inactive” in each case.
In the case of `O=P(O)(O)CP(=O)(O)O`, the Potency result in the assay on CP266, with CP269, in the assay with CP286, in the assay with CP291, with CP297 and with CP305 was “inactive” in each case. The Potency result in the assay on CP315, in the assay on CP325 and with CP329 was “inactive” in each case.
As to `CO/N=C(\C(=O)N[C@@H]1C(=O)N2C(C(=O)[O-])=C(C[n+]3cccc4c3CCC4)CS[C@H]12)c1csc(N)n1`, the Potency entry in the assay on CP266, in the assay on CP269, in the assay on CP286, with CP291, in the assay on CP305 and in the assay on CP315 was “inactive” throughout. Moreover, the Potency entry in the assay with CP325 and in the assay on CP329 was “inactive” in each case.
Take `S=C=Nc1ccc(N=C=S)cc1`: the Potency entry in the assay on CP268, in the assay on CP269, in the assay on CP286, with CP291, in the assay with CP297 and with CP305 was “inactive” throughout. The Potency result in the assay on CP315, in the assay with CP325 and with CP329 was “inactive” in each case.
For the compound `C[C@]12CCC(=O)C[C@@H]1CC[C@@H]1[C@@H]2CC[C@]2(C)C=CC[C@@H]12`, the Potency result in the assay on CP266, in the assay on CP268, in the assay with CP269, in the assay with CP291, in the assay with CP297 and in the assay with CP305 was “inactive” each time. The Potency entry in the assay on CP315, in the assay with CP325 and with CP329 was “inactive” in each case.
For the compound `COc1ccc(C(=O)CCC(=O)O)c2ccccc12`, the Potency result in the assay with CP268, with CP269, in the assay on CP286, in the assay with CP291, in the assay with CP297 and with CP305 was “inactive” each time. Besides, the Potency entry in the assay on CP315, in the assay with CP325 and in the assay with CP329 was “inactive” each time.
On to `CCCOc1cc(N)ccc1C(=O)OCCN(CC)CC`, for which the Potency result with CP266, with CP268, in the assay on CP286, in the assay on CP291, in the assay on CP305 and with CP329 was “inactive” throughout.
With `C(=C\c1ccncc1)/c1ccccc1`, the Potency entry with CP266, with CP268, with CP269, in the assay with CP286, in the assay with CP297 and with CP305 was “inactive” in each case. Besides, the Potency entry with CP315, in the assay on CP325 and in the assay with CP329 was “inactive” throughout.
In the case of `O=C(c1cc2ccccc2o1)N1CCN(Cc2ccccc2)CC1`, the Potency result in the assay with CP266, in the assay with CP305 and in the assay on CP315 was “inactive” in each case.
As to `CC(C)(Oc1ccc(C2CCCc3ccccc32)cc1)C(=O)O` (stereo not given), the Potency result with CP268, in the assay with CP269, in the assay on CP286, in the assay with CP291, in the assay on CP297 and in the assay with CP305 was “inactive” throughout. The Potency result in the assay with CP315, in the assay on CP325 and in the assay on CP329 was “inactive” in each case.
On to `O=C(O[C@H]1CN2CCC1CC2)N1CCc2ccccc2[C@@H]1c1ccccc1`, for which the Potency result with CP266, in the assay on CP268, with CP286, with CP291, with CP297 and in the assay on CP305 was “inactive” throughout. The Potency entry with CP315, in the assay with CP325 and in the assay on CP329 was “inactive” each time.
Consider `CN(C)CCCSc1ccccc1NC(=O)/C=C/c1ccccc1`, for which the Potency result with CP266, with CP269, in the assay with CP286, in the assay on CP291, in the assay on CP305 and in the assay with CP315 was “inactive” throughout. Besides, the Potency result in the assay with CP325 and in the assay with CP329 was “inactive” each time.
For the compound `COc1ccc2nc(NC(=O)Nc3ccccc3)sc2c1`, the Potency result in the assay on CP266, in the assay on CP268, with CP286, in the assay on CP297, with CP305 and in the assay with CP315 was “inactive” in each case. For the same compound, in the assay with CP325, the Potency result was “inactive”.
As for `CCCCCCCCCCCC(=O)N(CCO)CCO`, the Potency result in the assay with CP266, in the assay on CP269, in the assay on CP286, in the assay with CP291, in the assay with CP297 and in the assay on CP305 was “inactive” each time. Besides, the Potency result in the assay on CP315, in the assay on CP325 and in the assay with CP329 was “inactive” in each case.

These data come from PubChem BioAssay (NCATS).
